A short description of experiment [1]: Nuclear factor erythroid 2-related factor 2/antioxidant responsive element (Nrf2/ARE) small molecule agonists: qHTS cell viability counter screen in human keratinocytes (AID 1919968; active means well fitted curve in the direction sought with a large enough effect in the repeat runs; an effect the other way counts as inactive or inconclusive; further: nearly all actives have a fitted effect of over 55% in size). The method in brief: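 Parallel cytotoxicity read: KeratinoSens HaCaT cells, compound treatment 23 h, viability by CellTiter-Fluor fluorescence 1 h post-reagent.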
In general terms: In qHTS, concentration-response curves come from the screen itself.

Experiment [2] in a line: Nuclear factor erythroid 2-related factor 2/antioxidant responsive element (Nrf2/ARE) small molecule agonists: luciferase reporter gene qHTS assay in human keratinocytes (AID 1919969; further: nearly all actives have a fitted effect of over 35% in size; further: potency means the concentration at half of the fitted maximal effect). (In general: A reporter such as luciferase makes a cellular process visible.)
The target in experiment [3] is Gonadotropin-releasing hormone receptor (Homo sapiens) (UniProt P30968). Kind of experiment: Human gonadotropin-releasing hormone receptor (GnRHR) small molecule agonists, calcium flux assay in GnRHR-HEK293 cells (AID 1920063). Further: nearly all actives have a fitted effect of over 35% in size. The method in brief: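 Calcium flux, agonist mode, human GnRHR stably integrated in HEK293; dye 1 h at 37 C before compound; Ex/Em=480/540 kinetic read, 3 min; 15 concentrations, triplicate.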
In general terms: A change in cytosolic calcium serves as a functional read-out for many receptors and channels.

A short description of experiment [4]: G protein-coupled receptor (GPCR) small molecule agonists, calcium flux assay: HEK293 wild type cell line counter screen (AID 1920065). A digest of the protocol:
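Non-specific calcium responders were flagged by adding DMSO-dissolved compounds to dye-loaded cells and reading 480/540 nm fluorescence each second for 3 min; ATP served as positive control.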

Experiment [5] is described as follows: p53 small molecule agonists, cell-based qHTS assay with rat liver microsomes (AID 1963578). A digest of the protocol: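 With rat liver microsomes and NADPH present (0.5 mg/mL final each), p53RE-bla cells are treated with compound for 16 h at 37 C. LiveBLAzer detection mixture is then applied for 2 h at room temperature in the dark.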
Experiment [6] in a line: p53 small molecule agonists, cell-based qHTS assay with human liver microsomes: qHTS cell viability counter screen (AID 1963579). Further: nearly all actives have a fitted effect of over 45% in size. The method in brief:
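In this multiplexed counter screen, the reporter plates were subsequently treated with CellTiter-Glo so that cell viability, reflected by luminescence, could be recorded for p53RE-bla cells dosed 16 h with compounds under microsomal activation (HLM and NADPH).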

Experiment [7] in a line: p53 small molecule agonists, cell-based qHTS assay with rat liver microsomes: qHTS cell viability counter screen (AID 1963580). Further: nearly all actives have a fitted effect of over 45% in size. A digest of the protocol: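 Cytotoxicity counter screen: intracellular ATP read by CellTiter-Glo luminescence in the p53 reporter wells. HCT-116 p53RE-bla cells were treated for 16 h at 37 C alongside rat liver microsomes and NADPH, each 0.5 mg/mL final.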

A short description of experiment [8]: p53 small molecule agonists, cell-based qHTS assay: qHTS cell viability counter screen (AID 1963581). Further: nearly all actives have a fitted effect of over 45% in size. A digest of the protocol:
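Multiplexed with the reporter read, a CellTiter-Glo step (30 min, room temperature) gauges ATP-based viability of HCT-116 p53RE-bla cells after 16 h compound incubation at 37 C.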

Experiment [9] is described as follows: p53 small molecule agonists, cell-based qHTS assay (AID 1963582; active means well fitted activation curve with a large enough effect in the signal ratio in the repeat runs, not every such curve was filed as active; the % refers to the signal ratio). The method in brief:
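Beta-lactamase reporter cells (p53RE-bla) treated with compounds for 16 h at 37 C; FRET substrate, 2 h, room temperature; fluorescence intensity.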

The target in experiment [10] is 5-hydroxytryptamine receptor 2A (Homo sapiens) (UniProt P28223). Description: 5-hydroxytryptamine receptor 2A (HTR2A) small molecule antagonists, cell-based qHTS assay (AID 1963586). Further: nearly all actives have a fitted effect of over 45% in size. The method in brief:
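CHO cells stably expressing human HTR2A were plated for 18 h at 37 C, then loaded with calcium dye for 1 h. Compounds were preincubated 5 min at room temperature before DOI (4 nM solution) was added. Kinetic fluorescence was read for 3 min.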

For experiment [11] the target is unchanged. Kind of experiment: 5-hydroxytryptamine receptor 2A (HTR2A) small molecule agonists, cell-based qHTS assay (AID 1963587). Further: nearly all actives have a fitted effect of over 30% in size. The method in brief:
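Kinetic calcium-flux fluorescence (2 min, 1 sec intervals) after compound addition in agonist mode. HTR2A-CHO cells were cultured 18 h, then dye-loaded 1 h at 37 C.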

The target of experiment [12] is Muscarinic acetylcholine receptor M1 (Homo sapiens) (UniProt P11229). Description: Cholinergic receptor muscarinic 1 (CHRM1) small molecule antagonists, cell-based qHTS assay (AID 1963588). Further: nearly all actives have a fitted effect of over 40% in size. A digest of the protocol: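 Compounds were tested at 15 concentrations in three independent runs. Dye-loaded CHRM1-CHO cells were exposed 5 min at room temperature before stimulation by acetylcholine added at 50nM. Intracellular calcium was read kinetically on FDSS for 3 min.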

Experiment [13] shares this target. Description: Cholinergic receptor muscarinic 1 (CHRM1) small molecule agonists, cell-based qHTS assay (AID 1963589). Further: nearly all actives have a fitted effect of over 35% in size. The method in brief:
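qHTS, 15-point titration, 3 independent runs: compounds pin-transferred onto dye-loaded CHRM1-CHO cells (human M1), calcium fluorescence followed every second to detect agonism.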

A short description of experiment [14]: cAMP Responsive Elements (CRE) small molecule agonists, cell-based qHTS assay (AID 1963590). The method in brief:
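Quantitative HTS for CRE agonists: HEK 293T CRE-bla cells, overnight plating, 3 h compound incubation at 37 C/5% CO2, then 2 h room-temperature LiveBLAzer B/G FRET substrate loading.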

Experiment [15] is described as follows: cAMP Responsive Elements (CRE) small molecule antagonists, cell-based qHTS assay (AID 1963591; active means well fitted inhibition curve with a large enough effect in the signal ratio in the repeat runs, not every such curve was filed as active; the % refers to the signal ratio). A digest of the protocol:
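Fluorescence intensity from cleaved LiveBLAzer B/G substrate (2 h, room temperature) quantified CRE-bla activity in HEK 293T cells exposed 3 h to compound with 0.25 uM final NKH477.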

In experiment [16] the target is Beta-2 adrenergic receptor (Homo sapiens) (UniProt P07550). Kind of experiment: Adrenergic beta2 receptor (ADRB2) small molecule antagonists, cell-based qHTS assay (AID 1963592). Further: series mostly up to about 92 µM; nearly all actives have a fitted effect of over 50% in size. The method in brief:
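Assay format: CHO-ADRB2 cells, 18-20hr seeding at 37C/5% CO2, then compound plus 1nM isoproterenol agonist mix for 0.5hr RT. Homogeneous time-resolved fluorescence cAMP detection after 1hr, expressed as 665/615 nm ratio.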

Experiment [17] addresses D(2) dopamine receptor (Homo sapiens) (UniProt P14416). Description: Dopamine D2 receptor (DRD2) small molecule agonists, cell-based qHTS assay (AID 1963594). Further: nearly all actives have a fitted effect of over 35% in size. The method in brief: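 cAMP accumulation in DRD2-HEK293 cells measured by HTRF after 1 h detection; compounds added 10 min before NKH477 (200nM […]) forskolin-analogue stimulation, 30 min at room temperature, with Ro20-1724 present at 0.1 mM final.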

The target is the same in experiment [18]. Kind of experiment: Dopamine D2 receptor (DRD2) small molecule antagonists, cell-based qHTS assay (AID 1963595; active means well fitted inhibition curve with a large enough effect in the signal ratio in the repeat runs, with a control signal flat; the % refers to the signal ratio). The method in brief:
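DRD2-HEK293; 0.1 mM Ro20-1724; cpd 10 min RT; NKH477 200 nM + quinpirole 12 nM, 30 min RT; HTRF cAMP (cAMP-d2/anti-cAMP cryptate), 665/620 nm ratio after 1 h.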

Experiment [19] concerns the target KiSS-1 receptor (Homo sapiens) (UniProt Q969F8). Description: Human kisspeptin (KISS1R) small molecule agonists, calcium flux assay in KISS1R-HEK293 cells (AID 1920064; active means well fitted curve in the direction sought with a large enough effect in the repeat runs; an effect the other way counts as inactive or inconclusive). The method in brief:
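Triplicate 15-concentration series were applied to dye-loaded human KISS1R HEK293 cells, and agonist-evoked calcium fluorescence was captured for 3 min.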

In experiment [20] the target is Beta-2 adrenergic receptor (Homo sapiens) (UniProt P07550). Description: Adrenergic beta2 receptor (ADRB2) small molecule agonists, cell-based qHTS assay (AID 1963593).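 Further: CHO cells stably overexpressing human ADRB2.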 A digest of the protocol: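 CHO cells stably over-expressing ADRB2 were plated overnight at 37C, then dosed with compounds plus a stimulation mix containing 100uM IBMX and 25uM Ro-20-1724 for 0.5hr at room temperature. cAMP was measured by HTRF competition, 1hr.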

Values joined by “and” are separate entries in the source; they are usually repeats but may differ in a detail not shown here. Equal entries are not always repeated. Records with an inconclusive call do not appear. The source holds several records for some structures; these can differ, active in one and inactive in another. Active and inactive are the calls of the source. Unless noted, the call rests on the fitted dose curve.

Sequence of 5-hydroxytryptamine receptor 2A (Homo sapiens) (P28223 whole entry, looked up): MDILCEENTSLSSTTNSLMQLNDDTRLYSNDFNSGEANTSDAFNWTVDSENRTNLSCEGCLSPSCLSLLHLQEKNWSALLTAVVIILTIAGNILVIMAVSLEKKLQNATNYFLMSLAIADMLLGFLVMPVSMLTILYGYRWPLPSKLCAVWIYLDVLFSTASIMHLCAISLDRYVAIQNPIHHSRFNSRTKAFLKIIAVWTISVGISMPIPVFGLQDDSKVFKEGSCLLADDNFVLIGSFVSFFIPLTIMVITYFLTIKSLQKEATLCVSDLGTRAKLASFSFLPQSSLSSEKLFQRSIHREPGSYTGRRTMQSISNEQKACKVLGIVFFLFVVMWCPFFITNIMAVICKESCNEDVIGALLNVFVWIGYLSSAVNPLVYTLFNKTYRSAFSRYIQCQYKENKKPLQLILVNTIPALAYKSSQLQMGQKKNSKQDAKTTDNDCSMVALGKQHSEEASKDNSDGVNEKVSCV
Sequence of D(2) dopamine receptor (Homo sapiens) (P14416 whole entry, looked up): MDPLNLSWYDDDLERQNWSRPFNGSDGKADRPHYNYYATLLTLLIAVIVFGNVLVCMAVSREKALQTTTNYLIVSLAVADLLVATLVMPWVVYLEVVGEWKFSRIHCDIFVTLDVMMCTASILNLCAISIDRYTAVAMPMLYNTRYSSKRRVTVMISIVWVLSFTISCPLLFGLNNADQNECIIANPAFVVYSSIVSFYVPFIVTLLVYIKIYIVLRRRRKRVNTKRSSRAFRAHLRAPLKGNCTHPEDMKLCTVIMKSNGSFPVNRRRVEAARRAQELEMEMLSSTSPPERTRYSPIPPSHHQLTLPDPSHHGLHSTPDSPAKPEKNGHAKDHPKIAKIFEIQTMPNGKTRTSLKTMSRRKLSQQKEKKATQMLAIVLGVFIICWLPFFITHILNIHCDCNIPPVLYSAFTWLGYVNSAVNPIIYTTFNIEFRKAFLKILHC
Sequence of Muscarinic acetylcholine receptor M1 (Homo sapiens) (P11229 whole entry, looked up): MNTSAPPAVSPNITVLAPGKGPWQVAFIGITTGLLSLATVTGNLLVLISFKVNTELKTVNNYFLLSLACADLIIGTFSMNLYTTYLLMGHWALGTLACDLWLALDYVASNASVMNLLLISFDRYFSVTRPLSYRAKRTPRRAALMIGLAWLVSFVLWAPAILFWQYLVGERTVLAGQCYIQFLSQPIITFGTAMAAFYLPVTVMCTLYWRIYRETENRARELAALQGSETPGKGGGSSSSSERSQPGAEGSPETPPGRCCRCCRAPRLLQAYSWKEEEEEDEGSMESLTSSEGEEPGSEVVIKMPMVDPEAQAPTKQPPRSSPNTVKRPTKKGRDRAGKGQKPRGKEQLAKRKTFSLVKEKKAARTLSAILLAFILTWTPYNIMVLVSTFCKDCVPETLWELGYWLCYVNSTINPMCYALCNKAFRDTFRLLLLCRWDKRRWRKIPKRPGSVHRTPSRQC
Sequence of Gonadotropin-releasing hormone receptor (Homo sapiens) (P30968 whole entry, looked up): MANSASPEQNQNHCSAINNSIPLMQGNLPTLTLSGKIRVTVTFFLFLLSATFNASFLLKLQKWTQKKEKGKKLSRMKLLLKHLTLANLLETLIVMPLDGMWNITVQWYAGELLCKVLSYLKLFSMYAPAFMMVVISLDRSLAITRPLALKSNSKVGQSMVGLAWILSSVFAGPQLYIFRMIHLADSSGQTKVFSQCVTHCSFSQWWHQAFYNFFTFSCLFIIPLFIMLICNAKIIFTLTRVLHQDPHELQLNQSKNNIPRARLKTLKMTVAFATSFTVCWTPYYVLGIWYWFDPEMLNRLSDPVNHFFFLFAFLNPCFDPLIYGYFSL
Sequence of KiSS-1 receptor (Homo sapiens) (Q969F8 whole entry, looked up): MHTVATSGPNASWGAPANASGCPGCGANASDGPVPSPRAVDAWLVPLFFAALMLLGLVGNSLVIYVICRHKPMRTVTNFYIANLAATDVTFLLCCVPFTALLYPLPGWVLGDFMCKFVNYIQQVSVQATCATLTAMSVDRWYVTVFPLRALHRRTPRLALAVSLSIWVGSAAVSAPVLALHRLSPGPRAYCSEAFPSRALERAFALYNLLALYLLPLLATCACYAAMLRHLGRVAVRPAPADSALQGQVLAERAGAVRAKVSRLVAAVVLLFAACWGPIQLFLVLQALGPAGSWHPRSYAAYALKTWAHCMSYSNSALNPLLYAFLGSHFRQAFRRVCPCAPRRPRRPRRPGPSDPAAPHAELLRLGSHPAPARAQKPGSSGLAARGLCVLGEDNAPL
Sequence of Beta-2 adrenergic receptor (Homo sapiens) (P07550 whole entry, looked up): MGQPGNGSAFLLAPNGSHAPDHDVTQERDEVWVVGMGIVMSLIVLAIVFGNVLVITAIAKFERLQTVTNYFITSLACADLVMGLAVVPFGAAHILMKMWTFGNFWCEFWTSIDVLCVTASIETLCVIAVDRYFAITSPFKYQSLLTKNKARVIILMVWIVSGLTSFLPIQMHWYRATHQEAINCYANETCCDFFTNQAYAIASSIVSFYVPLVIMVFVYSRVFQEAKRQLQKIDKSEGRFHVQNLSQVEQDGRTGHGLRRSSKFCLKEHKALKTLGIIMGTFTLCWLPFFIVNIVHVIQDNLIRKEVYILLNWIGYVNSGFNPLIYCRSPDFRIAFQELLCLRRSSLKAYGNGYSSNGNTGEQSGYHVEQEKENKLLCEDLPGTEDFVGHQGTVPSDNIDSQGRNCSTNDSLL

`CCCCCCCCCCBr`: the Potency result in experiment [1], in [2], in [3], in experiment [4], in [5] and in experiment [6] was “inactive” each time. The Potency entry in [7], in experiment [8], in experiment [9], in experiment [10], in experiment [11] and in [12] was “inactive” throughout. In addition, the Potency result in experiment [13], in experiment [14], in [15], in experiment [16], in experiment [17] and in [18] was “inactive” in each case.

For `CCn1cc[n+](C)c1`, the Potency result in [1], in experiment [2], in experiment [3], in experiment [19], in experiment [6] and in experiment [7] was “inactive” in each case. For the same compound, the Potency result in [8], in [10], in experiment [11], in [12], in experiment [13] and in [16] was “inactive” each time. The Potency entry in [20], in experiment [17] and in experiment [18] was “inactive” in each case.

Regarding `C[C@]12C=CC3=C4CCC(=O)C=C4CC[C@H]3[C@@H]1CC[C@@H]2O`, the Potency result in experiment [1], in experiment [3], in experiment [19], in [6], in [7] and in [8] was “inactive” throughout. The Potency entry in experiment [16], in experiment [20], in experiment [17] and in experiment [18] was “inactive” in each case. Also, in experiment [2], the Potency was 27.1 µM (active) and 58 µM (active).

As for `CC(C=O)Cc1ccc2c(c1)OCO2` (centres undefined), the Potency result in experiment [1], in [2], in experiment [3], in experiment [19], in [5] and in experiment [6] was “inactive” in each case. For the same compound, the Potency result in [7], in experiment [9], in experiment [10], in experiment [11], in [12] and in experiment [13] was “inactive” in each case. Further, the Potency result in [14], in experiment [15], in experiment [16] and in experiment [17] was “inactive” each time.

On to `O=S(=O)(Oc1ccc(Cl)cc1)c1ccc(Cl)cc1`, for which the Potency result in experiment [1], in experiment [3], in experiment [19], in [6], in experiment [7] and in experiment [8] was “inactive” each time. The Potency entry in experiment [10], in [11], in experiment [12], in experiment [16], in experiment [17] and in experiment [18] was “inactive” throughout. Besides, the Potency in [2] is 27.7 µM (active) and inactive.

Turning to `CN(C)CCO`, the Potency result in experiment [1], in [3], in experiment [4], in [5], in [6] and in experiment [7] was “inactive” throughout. The Potency result in experiment [8], in [9], in experiment [10], in [11], in [12] and in experiment [13] was “inactive” each time. Also, the Potency result in [14], in experiment [15], in experiment [16], in experiment [20], in experiment [17] and in experiment [18] was “inactive” each time. The Potency in experiment [2] is 69.1 µM (active) and inactive.

Regarding `Cc1coc2c1CCC(C)C2` (centres undefined), the Potency entry in experiment [1], in [2], in experiment [3], in experiment [19], in experiment [5] and in experiment [7] was “inactive” throughout. Further, the Potency entry in experiment [8], in experiment [9], in [10], in [11], in experiment [13] and in experiment [14] was “inactive” each time. Further, the Potency result in experiment [15], in experiment [16] and in [17] was “inactive” in each case.

For `O=[N+]([O-])c1c(Cl)c(Cl)c(Cl)c(Cl)c1Cl`, the Potency entry in [1], in experiment [3], in experiment [19], in [5], in [6] and in [7] was “inactive” each time. For the same compound, the Potency result in experiment [8], in experiment [9], in [10], in experiment [11], in experiment [12] and in [13] was “inactive” throughout. Besides, the Potency entry in experiment [15], in experiment [16], in experiment [17] and in experiment [18] was “inactive” in each case. The Potency in [2] is 27.2 µM (active) and 54.5 µM (active).

The values are drawn from PubChem BioAssay (Tox21).
